From article PMC7862700, “An all-to-all approach to the identification of sequence-specific readers for epigenetic DNA modifications on cytosine” come the findings set out here.

Common to all, as to assay: DAPPL (digital affinity profiling via proximity ligation, sequencing); 10 mM Tris-HCl pH 7.5, 50 mM NaCl, 1 mM DTT, 4% glycerol, room temperature, 30 min; GST-TFs on glutathione beads, 16-mer random dsDNA library, 0.1% formaldehyde crosslink after washing; high values mean tight binding
Common to all, as to details: protein: recombinant; tags: N-terminal GST; dsDNA, one strand shown

Experiment [1] has as its target T1, ELK1 (Homo sapiens, UniProt P19419 1-428).
T1 sequence: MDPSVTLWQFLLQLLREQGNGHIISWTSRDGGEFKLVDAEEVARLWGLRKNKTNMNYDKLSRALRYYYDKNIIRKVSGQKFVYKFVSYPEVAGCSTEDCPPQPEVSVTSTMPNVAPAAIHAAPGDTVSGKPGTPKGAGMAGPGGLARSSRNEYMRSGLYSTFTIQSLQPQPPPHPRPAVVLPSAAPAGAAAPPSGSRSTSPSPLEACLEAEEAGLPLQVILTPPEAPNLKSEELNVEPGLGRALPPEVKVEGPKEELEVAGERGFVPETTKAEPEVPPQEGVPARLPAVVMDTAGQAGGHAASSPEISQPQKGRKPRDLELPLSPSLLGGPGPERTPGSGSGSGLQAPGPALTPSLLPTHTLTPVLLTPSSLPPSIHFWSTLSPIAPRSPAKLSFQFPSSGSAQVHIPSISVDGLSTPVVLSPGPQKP
A digest of the protocol: (§1)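 Beads coated with glutathione captured GST-fused human transcription factors that had been expressed in yeast, and the factors were then given DNA barcodes and pooled with a tag-only sample. The pools were incubated with 200 nmole of a random double-stranded 16-mer DNA library in Tris/NaCl/DTT/glycerol buffer for 30 min at room temperature, washed, crosslinked with 0.1% formaldehyde and proximity-ligated with BsaI/T4 ligase at 37 °C for 1 h. PCR amplification and Illumina NextSeq500 sequencing came last. Binding signal is each hexamer's read frequency for a factor divided by its frequency for the tag-only sample.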

The target of experiment [2] is T2, GABPA (Homo sapiens, UniProt Q06546 1-454).
T2 sequence: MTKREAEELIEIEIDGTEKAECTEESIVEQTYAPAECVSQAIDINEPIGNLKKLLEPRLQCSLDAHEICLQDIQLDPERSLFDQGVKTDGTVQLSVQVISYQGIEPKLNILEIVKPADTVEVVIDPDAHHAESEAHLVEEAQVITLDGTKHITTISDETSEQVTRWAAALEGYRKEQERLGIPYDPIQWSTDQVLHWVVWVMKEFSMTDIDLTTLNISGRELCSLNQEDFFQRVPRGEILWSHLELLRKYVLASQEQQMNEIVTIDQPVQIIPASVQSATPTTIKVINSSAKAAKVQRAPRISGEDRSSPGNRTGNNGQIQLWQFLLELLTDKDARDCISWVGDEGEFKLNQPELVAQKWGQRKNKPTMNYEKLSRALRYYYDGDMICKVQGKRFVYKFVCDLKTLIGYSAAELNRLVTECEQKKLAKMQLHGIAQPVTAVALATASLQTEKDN
Summed up: as §1

Experiment [3] deals with T3, ERG (Homo sapiens, UniProt P11308 1-479).
T3 sequence: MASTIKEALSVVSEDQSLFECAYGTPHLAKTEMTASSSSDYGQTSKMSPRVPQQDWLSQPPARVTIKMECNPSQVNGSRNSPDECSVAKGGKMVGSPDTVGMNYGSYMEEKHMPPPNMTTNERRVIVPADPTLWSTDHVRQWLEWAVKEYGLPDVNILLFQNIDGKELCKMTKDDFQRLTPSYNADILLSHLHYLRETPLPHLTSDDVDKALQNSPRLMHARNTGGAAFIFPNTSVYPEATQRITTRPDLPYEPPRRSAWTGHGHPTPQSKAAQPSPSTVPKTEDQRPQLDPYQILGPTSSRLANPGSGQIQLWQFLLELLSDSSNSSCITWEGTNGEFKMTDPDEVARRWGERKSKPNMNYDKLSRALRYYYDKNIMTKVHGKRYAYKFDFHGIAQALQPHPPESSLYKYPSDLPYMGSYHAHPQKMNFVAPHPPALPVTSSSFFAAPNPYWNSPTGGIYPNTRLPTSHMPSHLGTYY
Summed up:
as §1

Experiment [4] deals with ELF1 (Homo sapiens, UniProt P32519 1-619). Summed up: as §1
ELF1, sequence (P32519 whole entry): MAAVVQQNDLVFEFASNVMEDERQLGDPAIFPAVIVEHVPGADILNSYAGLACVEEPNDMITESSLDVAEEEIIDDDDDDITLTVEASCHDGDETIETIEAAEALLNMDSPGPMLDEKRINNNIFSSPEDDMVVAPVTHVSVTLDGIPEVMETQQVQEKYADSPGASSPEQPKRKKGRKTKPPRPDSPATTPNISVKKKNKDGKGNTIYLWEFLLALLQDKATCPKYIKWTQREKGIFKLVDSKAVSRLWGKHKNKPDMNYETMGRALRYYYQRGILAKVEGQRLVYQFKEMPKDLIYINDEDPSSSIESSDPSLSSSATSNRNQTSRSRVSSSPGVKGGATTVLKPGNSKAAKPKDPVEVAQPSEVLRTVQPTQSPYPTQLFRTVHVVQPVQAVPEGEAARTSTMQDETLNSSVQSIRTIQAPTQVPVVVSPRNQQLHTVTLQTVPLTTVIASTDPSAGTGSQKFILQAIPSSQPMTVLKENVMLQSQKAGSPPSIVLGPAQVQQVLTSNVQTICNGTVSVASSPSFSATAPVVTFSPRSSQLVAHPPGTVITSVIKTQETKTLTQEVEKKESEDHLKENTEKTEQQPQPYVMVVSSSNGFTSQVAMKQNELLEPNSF
In experiment [5] the target is T4, EHF (Homo sapiens, UniProt Q9NZC4 1-300).
T4 sequence: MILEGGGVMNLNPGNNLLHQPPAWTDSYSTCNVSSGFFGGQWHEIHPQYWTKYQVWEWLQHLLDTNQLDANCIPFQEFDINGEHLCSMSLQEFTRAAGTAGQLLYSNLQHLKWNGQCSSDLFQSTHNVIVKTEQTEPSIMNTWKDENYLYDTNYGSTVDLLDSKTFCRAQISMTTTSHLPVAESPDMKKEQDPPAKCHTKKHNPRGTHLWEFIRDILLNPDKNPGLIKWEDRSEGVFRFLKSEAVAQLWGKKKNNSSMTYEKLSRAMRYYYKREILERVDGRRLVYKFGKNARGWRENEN
Summed up: as §1

The target of experiment [6] is SPI1 (Homo sapiens, UniProt P17947 1-270). Summed up: as §1
Experiment [7] deals with SPIB (Homo sapiens, UniProt Q01892 1-262). A digest of the protocol: as §1
SPIB, sequence (Q01892 whole entry): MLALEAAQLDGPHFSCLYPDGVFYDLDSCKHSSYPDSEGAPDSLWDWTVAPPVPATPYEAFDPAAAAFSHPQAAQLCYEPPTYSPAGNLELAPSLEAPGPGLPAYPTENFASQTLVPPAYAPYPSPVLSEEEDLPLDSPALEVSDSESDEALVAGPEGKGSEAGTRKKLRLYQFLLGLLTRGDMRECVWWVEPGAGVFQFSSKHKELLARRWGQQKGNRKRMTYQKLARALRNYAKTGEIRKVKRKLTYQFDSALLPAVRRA
The target in experiment [8] is T5, FEV (Homo sapiens, UniProt Q99581 1-238).
T5 sequence: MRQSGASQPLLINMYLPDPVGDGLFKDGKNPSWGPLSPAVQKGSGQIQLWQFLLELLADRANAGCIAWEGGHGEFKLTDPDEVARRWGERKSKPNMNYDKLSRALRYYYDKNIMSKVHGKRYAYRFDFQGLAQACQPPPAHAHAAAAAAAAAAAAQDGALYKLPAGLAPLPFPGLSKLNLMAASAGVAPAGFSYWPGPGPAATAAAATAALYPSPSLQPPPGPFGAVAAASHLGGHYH
A digest of the protocol:
as §1

In experiment [9] the target is ETV5 (Homo sapiens, UniProt P41161 1-510). Summed up:
as §1

The target in experiment [10] is ELF4 (Homo sapiens, UniProt Q99607 1-663). A digest of the protocol: as §1
ELF4, sequence (Q99607 whole entry): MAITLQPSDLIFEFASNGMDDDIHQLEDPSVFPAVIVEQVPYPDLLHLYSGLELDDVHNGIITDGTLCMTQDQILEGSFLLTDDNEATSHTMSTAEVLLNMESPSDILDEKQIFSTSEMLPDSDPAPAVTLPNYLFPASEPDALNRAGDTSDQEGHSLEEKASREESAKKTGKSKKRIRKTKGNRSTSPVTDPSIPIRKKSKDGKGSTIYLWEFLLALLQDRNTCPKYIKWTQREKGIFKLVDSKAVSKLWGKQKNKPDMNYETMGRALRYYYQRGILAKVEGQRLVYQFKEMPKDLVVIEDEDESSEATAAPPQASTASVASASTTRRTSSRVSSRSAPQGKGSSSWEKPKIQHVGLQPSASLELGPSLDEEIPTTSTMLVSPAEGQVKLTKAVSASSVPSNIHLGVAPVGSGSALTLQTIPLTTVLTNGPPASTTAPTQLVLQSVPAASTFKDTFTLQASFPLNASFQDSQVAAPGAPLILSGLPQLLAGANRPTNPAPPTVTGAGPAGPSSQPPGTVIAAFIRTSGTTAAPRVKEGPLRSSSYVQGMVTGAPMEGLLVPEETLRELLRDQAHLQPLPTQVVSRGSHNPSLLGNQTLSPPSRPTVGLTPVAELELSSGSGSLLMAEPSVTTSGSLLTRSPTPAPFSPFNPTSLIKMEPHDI
Experiment [11] deals with T6, ELK4 (Homo sapiens, UniProt P28324-2 1-405).
T6 sequence: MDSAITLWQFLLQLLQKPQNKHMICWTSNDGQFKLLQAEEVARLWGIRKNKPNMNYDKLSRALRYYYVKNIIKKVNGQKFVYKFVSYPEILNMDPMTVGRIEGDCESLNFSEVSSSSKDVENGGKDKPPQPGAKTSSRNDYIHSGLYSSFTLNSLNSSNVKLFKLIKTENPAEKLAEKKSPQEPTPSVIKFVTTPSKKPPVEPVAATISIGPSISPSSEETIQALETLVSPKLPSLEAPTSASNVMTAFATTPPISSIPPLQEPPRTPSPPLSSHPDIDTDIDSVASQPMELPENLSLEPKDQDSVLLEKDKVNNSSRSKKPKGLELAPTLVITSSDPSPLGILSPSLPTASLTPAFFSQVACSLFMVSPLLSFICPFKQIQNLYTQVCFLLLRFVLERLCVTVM
Summed up:
as §1

For experiment [12], the target named is T7, ETV2 (Homo sapiens, UniProt O00321 1-342).
T7 sequence: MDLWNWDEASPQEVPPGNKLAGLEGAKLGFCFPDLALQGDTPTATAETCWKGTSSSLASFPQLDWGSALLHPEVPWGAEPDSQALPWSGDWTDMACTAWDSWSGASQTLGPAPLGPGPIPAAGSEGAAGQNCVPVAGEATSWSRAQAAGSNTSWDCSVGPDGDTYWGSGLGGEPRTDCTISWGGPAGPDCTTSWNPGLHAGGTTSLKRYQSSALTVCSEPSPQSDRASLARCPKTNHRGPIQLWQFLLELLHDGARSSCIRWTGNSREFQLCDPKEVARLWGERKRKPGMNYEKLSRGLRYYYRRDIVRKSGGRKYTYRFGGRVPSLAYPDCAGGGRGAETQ
A digest of the protocol:
as §1

Experiment [13] addresses ETV1 (Homo sapiens, UniProt P50549 1-477). A digest of the protocol:
as §1

For experiment [14], the target named is T8, ERF (Homo sapiens, UniProt P50548 1-548).
T8 sequence: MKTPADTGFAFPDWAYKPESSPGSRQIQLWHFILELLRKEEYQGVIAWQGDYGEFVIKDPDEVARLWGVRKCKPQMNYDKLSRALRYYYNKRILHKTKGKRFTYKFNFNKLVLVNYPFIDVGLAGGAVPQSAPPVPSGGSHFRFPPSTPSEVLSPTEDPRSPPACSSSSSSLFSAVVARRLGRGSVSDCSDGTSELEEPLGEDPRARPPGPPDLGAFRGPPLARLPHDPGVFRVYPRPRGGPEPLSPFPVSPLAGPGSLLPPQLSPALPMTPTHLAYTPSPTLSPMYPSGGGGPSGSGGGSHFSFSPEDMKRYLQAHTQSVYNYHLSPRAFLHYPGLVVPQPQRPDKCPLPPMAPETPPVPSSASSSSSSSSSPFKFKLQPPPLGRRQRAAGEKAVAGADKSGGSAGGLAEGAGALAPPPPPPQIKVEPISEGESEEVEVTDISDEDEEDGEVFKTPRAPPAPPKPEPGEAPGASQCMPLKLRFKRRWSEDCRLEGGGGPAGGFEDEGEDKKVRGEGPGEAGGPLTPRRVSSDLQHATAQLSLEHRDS
Summed up: as §1

Experiment [15] concerns the target T9, ETV3L (Homo sapiens, UniProt Q6ZN32 1-361).
T9 sequence: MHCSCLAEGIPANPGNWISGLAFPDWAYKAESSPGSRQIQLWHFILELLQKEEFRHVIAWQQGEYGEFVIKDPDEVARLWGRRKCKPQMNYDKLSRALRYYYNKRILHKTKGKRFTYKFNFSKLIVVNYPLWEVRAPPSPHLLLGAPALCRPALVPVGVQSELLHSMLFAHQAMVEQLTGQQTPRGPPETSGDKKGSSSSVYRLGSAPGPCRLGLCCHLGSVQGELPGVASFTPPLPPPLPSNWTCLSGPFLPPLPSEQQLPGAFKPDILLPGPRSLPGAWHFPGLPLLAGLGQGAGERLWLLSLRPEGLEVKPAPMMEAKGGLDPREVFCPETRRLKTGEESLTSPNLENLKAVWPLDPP
A digest of the protocol: as §1

Experiment [16] concerns the target T10, ETS2 (Homo sapiens, UniProt P15036 1-469).
T10 sequence: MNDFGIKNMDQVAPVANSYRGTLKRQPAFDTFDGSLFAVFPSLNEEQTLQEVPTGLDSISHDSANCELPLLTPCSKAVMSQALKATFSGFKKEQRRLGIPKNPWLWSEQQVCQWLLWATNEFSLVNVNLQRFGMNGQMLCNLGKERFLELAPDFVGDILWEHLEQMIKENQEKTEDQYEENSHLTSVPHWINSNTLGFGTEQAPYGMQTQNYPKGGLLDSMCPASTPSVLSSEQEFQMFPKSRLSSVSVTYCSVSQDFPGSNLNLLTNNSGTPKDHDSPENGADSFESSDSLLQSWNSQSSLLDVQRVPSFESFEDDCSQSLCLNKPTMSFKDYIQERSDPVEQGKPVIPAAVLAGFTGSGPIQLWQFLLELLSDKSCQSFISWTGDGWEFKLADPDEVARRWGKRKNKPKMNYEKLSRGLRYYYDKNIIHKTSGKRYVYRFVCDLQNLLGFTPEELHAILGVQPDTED
Summed up: as §1

For experiment [17], the target named is T11, SPDEF (Homo sapiens, UniProt O95238 1-335).
T11 sequence: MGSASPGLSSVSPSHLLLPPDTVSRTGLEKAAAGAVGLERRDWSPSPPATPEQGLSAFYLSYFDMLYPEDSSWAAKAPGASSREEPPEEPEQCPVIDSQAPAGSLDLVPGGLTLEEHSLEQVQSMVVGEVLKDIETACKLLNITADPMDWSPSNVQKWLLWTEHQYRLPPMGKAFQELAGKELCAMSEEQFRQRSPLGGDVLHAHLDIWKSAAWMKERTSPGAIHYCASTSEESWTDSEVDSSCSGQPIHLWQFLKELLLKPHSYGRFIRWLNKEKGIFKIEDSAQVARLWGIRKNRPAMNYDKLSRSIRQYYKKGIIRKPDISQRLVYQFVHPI
A digest of the protocol:
as §1

Experiment [18] concerns the target T12, ETV7 (Homo sapiens, UniProt Q9Y603 1-341).
T12 sequence: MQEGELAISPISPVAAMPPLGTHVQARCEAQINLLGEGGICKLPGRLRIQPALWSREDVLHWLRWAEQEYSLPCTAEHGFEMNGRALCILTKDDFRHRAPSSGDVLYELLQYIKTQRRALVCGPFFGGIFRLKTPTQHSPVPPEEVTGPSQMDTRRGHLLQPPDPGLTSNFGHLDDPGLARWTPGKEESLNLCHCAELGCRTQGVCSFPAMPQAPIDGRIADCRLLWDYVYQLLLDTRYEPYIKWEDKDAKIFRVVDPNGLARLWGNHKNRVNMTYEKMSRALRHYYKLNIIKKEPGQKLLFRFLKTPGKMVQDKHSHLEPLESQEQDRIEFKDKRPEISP
A digest of the protocol:
as §1

Experiment [19] concerns the target T13, ETV3 (Homo sapiens, UniProt P41162-2 1-143).
T13 sequence: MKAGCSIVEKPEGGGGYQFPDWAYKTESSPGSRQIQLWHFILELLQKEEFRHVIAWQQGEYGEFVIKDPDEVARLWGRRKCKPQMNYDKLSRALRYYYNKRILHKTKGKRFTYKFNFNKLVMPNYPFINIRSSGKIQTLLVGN
Summed up:
as §1

In experiment [20] the target is ETV6 (Homo sapiens, UniProt P41212 1-452). A digest of the protocol:
as §1

ETV5, sequence (P41161 whole entry): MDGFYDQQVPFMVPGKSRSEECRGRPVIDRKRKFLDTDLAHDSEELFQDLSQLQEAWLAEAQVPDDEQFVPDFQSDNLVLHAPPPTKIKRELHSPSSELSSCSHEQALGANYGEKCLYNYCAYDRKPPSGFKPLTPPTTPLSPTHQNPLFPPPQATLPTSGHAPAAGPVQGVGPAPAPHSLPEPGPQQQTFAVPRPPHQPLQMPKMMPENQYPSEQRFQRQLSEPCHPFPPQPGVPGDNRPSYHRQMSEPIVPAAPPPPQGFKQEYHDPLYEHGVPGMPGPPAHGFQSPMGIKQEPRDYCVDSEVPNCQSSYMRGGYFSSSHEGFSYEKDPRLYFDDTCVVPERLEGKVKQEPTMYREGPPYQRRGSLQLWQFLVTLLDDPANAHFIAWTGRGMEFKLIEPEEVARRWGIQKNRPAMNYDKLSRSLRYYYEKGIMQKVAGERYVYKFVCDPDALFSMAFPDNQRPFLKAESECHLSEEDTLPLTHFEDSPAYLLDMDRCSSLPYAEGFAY
ETV6, sequence (P41212 whole entry): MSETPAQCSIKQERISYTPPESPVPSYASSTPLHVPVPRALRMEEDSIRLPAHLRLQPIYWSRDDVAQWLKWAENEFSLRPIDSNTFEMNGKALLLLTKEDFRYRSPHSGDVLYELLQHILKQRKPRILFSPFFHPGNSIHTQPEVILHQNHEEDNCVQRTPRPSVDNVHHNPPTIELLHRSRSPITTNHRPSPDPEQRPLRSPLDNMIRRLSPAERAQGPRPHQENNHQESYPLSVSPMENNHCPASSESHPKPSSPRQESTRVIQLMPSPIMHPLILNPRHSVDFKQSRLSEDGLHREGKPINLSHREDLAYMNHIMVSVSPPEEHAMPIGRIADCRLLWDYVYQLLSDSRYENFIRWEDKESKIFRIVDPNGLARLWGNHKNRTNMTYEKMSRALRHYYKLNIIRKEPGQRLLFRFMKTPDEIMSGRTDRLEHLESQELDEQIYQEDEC
ETV1, sequence (P50549 whole entry): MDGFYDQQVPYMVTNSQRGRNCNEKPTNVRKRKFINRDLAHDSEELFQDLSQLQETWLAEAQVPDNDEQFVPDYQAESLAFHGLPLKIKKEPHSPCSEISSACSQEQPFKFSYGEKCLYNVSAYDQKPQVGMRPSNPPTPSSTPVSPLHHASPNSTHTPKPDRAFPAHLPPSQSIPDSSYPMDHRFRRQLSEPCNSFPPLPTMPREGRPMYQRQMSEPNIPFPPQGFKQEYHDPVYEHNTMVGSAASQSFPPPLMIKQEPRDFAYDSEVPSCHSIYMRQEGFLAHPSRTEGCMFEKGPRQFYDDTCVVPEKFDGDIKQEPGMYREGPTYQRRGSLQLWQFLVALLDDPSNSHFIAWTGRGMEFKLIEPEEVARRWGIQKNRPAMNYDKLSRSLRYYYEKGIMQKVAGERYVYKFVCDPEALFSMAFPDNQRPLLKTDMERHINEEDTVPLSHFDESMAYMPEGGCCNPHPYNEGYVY

ACGACC: the binding signal in [1] was 1.21 fold enrichment (6-mer frequency, TF over GST control); in [2], 1.11 fold enrichment (6-mer frequency, TF over GST control); in [3], 1.1 fold enrichment (6-mer frequency, TF over GST control); in experiment [4], 1.21 fold enrichment (6-mer frequency, TF over GST control); in [5], 1.1 fold enrichment (6-mer frequency, TF over GST control); in experiment [6], 1.03 fold enrichment (6-mer frequency, TF over GST control). Moreover, the binding signal is 1.07 fold enrichment (6-mer frequency, TF over GST control) in experiment [7]; 1.22 fold enrichment (6-mer frequency, TF over GST control) in experiment [8]; 1.17 fold enrichment (6-mer frequency, TF over GST control) in experiment [9]; 1.26 fold enrichment (6-mer frequency, TF over GST control) in [10]; 1.14 fold enrichment (6-mer frequency, TF over GST control) in experiment [11]; 1.34 fold enrichment (6-mer frequency, TF over GST control) in [12]. Besides, the binding signal in [13] was 1.2 fold enrichment (6-mer frequency, TF over GST control); in experiment [14], 1.11 fold enrichment (6-mer frequency, TF over GST control); in [15] it was 1.18 fold enrichment (6-mer frequency, TF over GST control); in [16] it was 1.15 fold enrichment (6-mer frequency, TF over GST control); in experiment [17], 1.2 fold enrichment (6-mer frequency, TF over GST control); in experiment [18] it was 1.18 fold enrichment (6-mer frequency, TF over GST control). Moreover, the binding signal in [19] was 1.24 fold enrichment (6-mer frequency, TF over GST control); in [20], 1.19 fold enrichment (6-mer frequency, TF over GST control).
